Measured values taken from PubChem BioAssay (Tox21).
Inconclusive results are not listed. Entries that show only a call come without a potency. Calls of active or inactive are those of the source. Unless noted, the call rests on the fitted dose curve; in most records, active means well fitted cell-killing curve with a large enough effect in the repeat runs; inconclusive means weak or mixed curves, or effect the other way; inactive means flat fitted curve, though single readings scatter. Positions of bridges follow the written chain, without caps; N, C: chain ends. Non-standard residues stand in square brackets, D forms with d. Residues, ends and D or L forms follow the SMILES beside them. *: point of attachment. X1 = CC[C@@H](C)[C@@H](N)C1=N[C@H](C(=O)*)CS1; d(aIle) = CC[C@H](C)[C@@H](N)C(=O)O; dOrn = NCCC[C@@H](N)C(=O)O

Biological target: Androgen receptor (Homo sapiens) (UniProt P10275)
Sequence (P10275 whole entry, looked up): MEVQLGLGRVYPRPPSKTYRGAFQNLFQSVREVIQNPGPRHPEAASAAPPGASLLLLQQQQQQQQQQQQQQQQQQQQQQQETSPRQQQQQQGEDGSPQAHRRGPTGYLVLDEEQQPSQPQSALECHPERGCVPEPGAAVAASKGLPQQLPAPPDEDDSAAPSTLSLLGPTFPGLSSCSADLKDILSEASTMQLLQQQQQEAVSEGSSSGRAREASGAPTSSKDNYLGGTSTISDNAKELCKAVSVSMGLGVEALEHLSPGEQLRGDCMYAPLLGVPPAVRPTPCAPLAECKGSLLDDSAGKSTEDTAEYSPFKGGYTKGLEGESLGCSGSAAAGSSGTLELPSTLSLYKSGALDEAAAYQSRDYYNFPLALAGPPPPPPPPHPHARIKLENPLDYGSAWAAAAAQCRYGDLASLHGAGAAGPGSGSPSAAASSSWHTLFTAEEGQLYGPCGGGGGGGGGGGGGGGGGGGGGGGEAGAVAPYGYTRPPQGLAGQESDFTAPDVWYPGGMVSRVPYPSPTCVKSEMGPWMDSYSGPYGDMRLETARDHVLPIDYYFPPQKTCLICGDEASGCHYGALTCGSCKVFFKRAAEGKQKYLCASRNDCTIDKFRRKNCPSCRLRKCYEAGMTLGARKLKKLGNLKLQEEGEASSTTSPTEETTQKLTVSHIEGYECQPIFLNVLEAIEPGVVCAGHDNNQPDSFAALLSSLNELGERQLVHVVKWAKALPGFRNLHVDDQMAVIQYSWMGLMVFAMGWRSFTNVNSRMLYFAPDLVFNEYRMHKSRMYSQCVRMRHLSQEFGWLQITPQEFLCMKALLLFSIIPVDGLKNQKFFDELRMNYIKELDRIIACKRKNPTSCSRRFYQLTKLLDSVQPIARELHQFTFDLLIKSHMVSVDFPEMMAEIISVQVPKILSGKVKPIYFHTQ
Test: qHTS assay to identify small molecule antagonists of the androgen receptor (AR) signaling pathway (AID 743035; active means well fitted inhibition curve with a large enough effect in the signal ratio in the repeat runs, not every such curve was filed as active; the % refers to the signal ratio; further: potency means the concentration at half of the fitted maximal effect)
Details: HEK293 AR-UAS-bla, R1881-stimulated, beta-lactamase FRET, 16 h; series mostly up to 58.5 µM
Outline: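 Reporter HEK293 cells were exposed to compounds and R1881 overnight (16 h, 37C); beta-lactamase activity was then quantified by FRET fluorescence.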

Compound	Potency
CCN1CCCC1CNC(=O)c1cc(S(=O)(=O)CC)ccc1OC (centres undefined)	inactive
CC(=O)[C@]1(O)Cc2c(O)c3c(c(O)c2[C@@H](O[C@H]2C[C@H](N)[C@H](O)[C@H](C)O2)C1)C(=O)c1ccccc1C3=O	3.38 µM (active)
CCc1ncnc2cc(OC)c(OC)cc12	inactive

Biological target: Androgen receptor (Homo sapiens) (UniProt P10275)
Test: qHTS assay to identify small molecule agonists of the androgen receptor (AR) signaling pathway (AID 743036; active means well fitted activation curve with a large enough effect in the signal ratio in the repeat runs, with a control signal flat, not every such curve was filed as active; the % refers to the signal ratio)
Details: HEK293 AR-UAS-bla GripTite, beta-lactamase FRET ratio, 16 h; series mostly up to 62.4 µM
Outline: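 AR-bla HEK293 cells, 2,000/well; 4 h preincubation 37C/5% CO2; compound (DMSO) 16 h at 37C; LiveBLAzer B/G FRET substrate 2 h RT; fluorescence intensity read-out.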

Compound	Potency
CCN1CCCC1CNC(=O)c1cc(S(=O)(=O)CC)ccc1OC (centres undefined)	inactive
CC1(C)C[C@@H]1C(=O)N/C(=C\CCCCSC[C@H](N)C(=O)O)C(=O)O	inactive
C=CC1=C(C(=O)O)N2C(=O)[C@@H](NC(=O)/C(=N\O)c3csc(N)n3)[C@H]2SC1 (stereo in doubt)	inactive

Tested on: not listed separately
Test: qHTS assay to identify small molecule antagonists of the androgen receptor (AR) signaling pathway using the MDA cell line - cell viability counter screen (AID 743041; further: nearly all actives have a fitted effect of over 45% in size; further: potency means the concentration at half of the fitted maximal effect)
Details: MDA-kb2 viability, CellTiter-Fluor, 16 h, cells co-treated with R1881 androgen agonist; series mostly up to 70.3 µM
Outline: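 Cytotoxicity counter screen: MDA-kb2 AR-luc cells, compound + R1881, 16 h, 37C, 0% CO2; CellTiter-Fluor added at 15.5 h, fluorescence read after 30 min.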

Compound	Potency
CCN1CCCC1CNC(=O)c1cc(S(=O)(=O)CC)ccc1OC (centres undefined)	inactive
Nc1nc(NC2CC2)c2ncn([C@@H]3C=C[C@@H](CO)C3)c2n1	inactive
Cc1cc(N)c2ccccc2[n+]1CCCCCCCCCC[n+]1c(C)cc(N)c2ccccc21	7.49 µM (active)
CC[C@@H](C)[C@H](N)C(=O)O	inactive
CCCCCCCCCCCCN1CCCC1=O	inactive
CC1(C)C[C@@H]1C(=O)N/C(=C\CCCCSC[C@H](N)C(=O)O)C(=O)O	inactive
CC12CCC(C[N+](C)(CCC[N+](C)(C)C)C1)C2(C)C (centres undefined)	inactive
CC(C)(COP(=O)(O)OP(=O)(O)OC[C@H]1O[C@@H](n2cnc3c(N)ncnc32)[C@H](O)[C@@H]1OP(=O)(O)O)C(O)C(=O)NCCC(=O)NCCS (some centres undefined)	inactive
CO[C@H](C(=O)[C@@H](O)[C@@H](C)O)C1Cc2cc3cc(O[C@H]4C[C@@H](O[C@H]5C[C@@H](O)[C@H](O)[C@@H](C)O5)[C@@H](O)[C@@H](C)O4)c(C)c(O)c3c(O)c2C(=O)[C@H]1O[C@H]1C[C@@H](O[C@H]2C[C@@H](O[C@H]3C[C@](C)(O)[C@H](O)[C@@H](C)O3)[C@H](O)[C@@H](C)O2)[C@H](O)[C@@H](C)O1 (some centres undefined)	inactive
CCOC(=O)Cc1ccc(-c2ccccc2)cc1	inactive
CC(=O)O[C@H]1C[C@@H]2CC[C@@H]3[C@H](CC[C@@]4(C)[C@H]3C[C@H]([N+]3(C)CCCCC3)[C@@H]4OC(C)=O)[C@@]2(C)C[C@@H]1[N+]1(C)CCCCC1	inactive
O=C1c2c(O)cccc2[C@H]([C@@H]2O[C@H](CO)[C@@H](O)[C@H](O)[C@H]2O)c2cc(CO)cc(O)c21	inactive
CC1CCCCN1CCCOC(=O)c1ccccc1 (centres undefined)	inactive
O=C(O)CCCC/C=C(\c1ccccc1)c1cccnc1	inactive
CC[C@@H](C)[C@@H](N)C1=N[C@H](C(=O)N[C@@H](CC(C)C)C(=O)N[C@@H](CCC(=O)O)C(=O)N[C@@H](C(=O)N[C@@H]2CCCCNC(=O)[C@@H](CC(N)=O)NC(=O)[C@@H](CC(=O)O)NC(=O)[C@@H](Cc3cnc[nH]3)NC(=O)[C@@H](Cc3ccccc3)NC(=O)[C@@H]([C@H](C)CC)NC(=O)[C@@H](CCCN)NC2=O)[C@@H](C)CC)CS1 (X1-LE[d(aIle)][dK][dOrn][dI][dF][dH][dD][dN]; lactam 4-C)	inactive
NC(=S)NS(=O)(=O)c1ccc(N)cc1	inactive
CO[C@H]1C[C@@H]2CC[C@@H](C)[C@@](O)(O2)C(=O)C(=O)N2CCCC[C@H]2C(=O)O[C@H]([C@H](C)C[C@@H]2CC[C@@H](O)[C@H](OC)C2)CC(=O)[C@H](C)C=C(C)[C@@H](O)[C@@H](OC)C(=O)[C@H](C)C[C@H](C)/C=C/C=CC=C1C	29.8 µM (active)

Compound	Potency
CC(=O)[C@]1(O)Cc2c(O)c3c(c(O)c2[C@@H](O[C@H]2C[C@H](N)[C@H](O)[C@H](C)O2)C1)C(=O)c1ccccc1C3=O	15 µM (active)
O=C1[O][Bi][O]c2ccccc21	inactive
N=C(N)n1cccn1	inactive
C=CC[N+]1([C@H]2C[C@H]3[C@@H]4CC[C@H]5C[C@H](O)[C@@H](N6CCOCC6)C[C@]5(C)[C@H]4CC[C@]3(C)[C@H]2OC(C)=O)CCCC1	inactive
CCc1ncnc2cc(OC)c(OC)cc12	inactive
C=CC1=C(C(=O)O)N2C(=O)[C@@H](NC(=O)/C(=N\O)c3csc(N)n3)[C@H]2SC1 (stereo in doubt)	inactive
CC(=O)N[C@@H](C=O)[C@H](O)[C@H](O)[C@@H](O)CO	inactive
CNCC(=O)N[C@@H](CCCN=C(N)N)C(=O)N[C@H](C(=O)N[C@@H](Cc1ccc(O)cc1)C(=O)N[C@H](C(=O)N[C@@H](Cc1cnc[nH]1)C(=O)N1CCC[C@H]1C(=O)N[C@@H](C)C(=O)O)C(C)C)C(C)C	inactive
CCCOC(=O)c1ccccc1O	inactive
CC(C)(S)C(=O)N[C@@H](CS)C(=O)O	inactive
CCCCCCCC/C=C\CCCCCCCC(=O)N(CCO)CCO	43.1 µM (active)
Oc1ccc(Cl)cc1C1CCCC1	inactive
O=C(O)/C=C/C(=O)Nc1ccc(S(=O)(=O)Nc2nccs2)cc1	inactive
N#Cc1c(N(CC(=O)O)CC(=O)O)sc(C(=O)O)c1CC(=O)O	inactive
N[C@@H](Cc1ccc(O)c(O)c1)C(=O)O	inactive
CC(C)c1ccc2sc3ccccc3c(=O)c2c1	inactive
